Compound activity (PubChem BioAssay)
MazF activator – MazEF (E. coli) toxin RNase activation | P0AE70 | FAM/BHQ RNA-DNA oligo cleavage fluorescence, 5 h | activation, % at 20 µM | hit rate 0.32% among 350,000 | AID 504720; in the data active = activation above about 50%
Target sequence (P0AE70 whole entry, looked up): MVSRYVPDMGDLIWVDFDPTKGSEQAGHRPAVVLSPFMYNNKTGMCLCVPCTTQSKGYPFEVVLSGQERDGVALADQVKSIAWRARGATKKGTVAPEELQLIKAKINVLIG
BoNT A protease – blocks Botulinum neurotoxin A light chain protease | multiplex microsphere protease substrate cleavage, flow cytometry | inhibition, % at 10 µM | hit rate 0.17% among 360,000 | AID 588499
BoNT-F LC inh – BoNT F light chain protease inhibition; Multiplex microsphere protease cleavage assay, flow cytometry; inhibition, % at 10 µM; hit rate 0.22% among 360,000; in the data active = inhibition above about 35%, passing the limit was not always enough; inconclusive = no clear call, values can overlap the other calls
Autofluor counter – counter-screen for toxin protease inhibitors: compound fluorescence | hit rate 3.1% among 360,000 | fluorescence intensity (no concentration beside the values) | compound autofluorescence counterscreen, microsphere flow cytometry; stronger effect = higher value | AID 624483; in the data active = fluorescence intensity above about 16000; inconclusive = no clear call, values can overlap the other calls
DUSP3 inh – inhibitors of human VHR1 phosphatase (DUSP3); P51452; recombinant VHR phosphatase, pNPP absorbance; inhibition, % at 13.3 µM; hit rate 0.52% among 290,000; AID 1654; in the data active = inhibition above about 50%
Target sequence (P51452 whole entry, looked up): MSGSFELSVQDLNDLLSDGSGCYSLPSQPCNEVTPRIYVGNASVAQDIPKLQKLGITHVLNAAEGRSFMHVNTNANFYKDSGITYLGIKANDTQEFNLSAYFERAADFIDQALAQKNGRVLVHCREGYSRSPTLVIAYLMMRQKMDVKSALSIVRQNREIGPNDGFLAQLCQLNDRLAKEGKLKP
Anthrax LF inh2 – anthrax lethal factor protease inhibition; P15917; multiplex microsphere protease cleavage assay, LF; inhibition, % at 10 µM; hit rate 0.12% among 360,000
Each line names hits and unclear results; the compound was inactive in the other large screens. Only some compounds are listed: those with a hit (about 4% of all), similar ones and a draw of the others. Cut-off read from the data, not from the text of the source, unless noted: active = inhibition above about 30%; inconclusive = no clear call, values can overlap the other calls; inactive = below that.

COc1ccc(CN2CCC(n3nccc3NC(=O)c3ccc4c(c3)OCO4)CC2)cc1C	DUSP3 inh 52
O=C(O)c1cc(S(=O)(=O)N2CCCCC2)ccc1Cl	BoNT-F LC inh inconclusive
O=C(COC(=O)c1n[nH]c2ccccc12)NC(=O)NCc1ccco1	none
CC1=C(C)[N+](=O)C2CCCCC2N1[O-] (centres undefined)	BoNT A protease inconclusive, Autofluor counter 17133
CCC(C(=O)N1CCN(S(C)(=O)=O)CC1)c1ccccc1 (centres undefined)	Autofluor counter 20841
Cc1ccc(S(=O)(=O)NCC(=O)OCCOc2ccc(Br)cc2)cc1	none (no result: DUSP3 inh)
NC(=S)N=Nc1c(O)n(C2OC(=O)c3ccccc32)c2ccccc12 (centres undefined)	none
Cc1ccc(O)c(C(=O)c2cnc3c(c2)CN(C)C(=O)N3)c1	Autofluor counter 21945
COc1ccc(/C=C(\C#N)C(=O)OC2CCOC2=O)cc1 (centres undefined)	none
COc1ccc2c(Cl)c(C(=O)N/N=C/c3c(C)[nH]c4ccccc34)sc2c1	BoNT A protease 36, Autofluor counter 20361
NCCc1nnc(SCC(=O)Nc2cccc(Cl)c2)o1	none
COc1ccc(S(=O)(=O)Nc2ccccc2C(=O)NC(C)C)cc1OC	none (no result: BoNT A protease, BoNT-F LC inh, Autofluor counter, Anthrax LF inh2)
Cc1cc(NC(=O)CSc2nc3ccccc3n2CC(=O)N2CC(C)CC(C)C2)no1 (centres undefined)	BoNT A protease inconclusive, Autofluor counter 23778
CCOC(=O)c1oc2nc(CC(C)C)c3c(c2c1N)CCC3	Autofluor counter 20183
Cc1cc(=O)oc2cc(OCC3CC(c4ccc(Cl)cc4)=NO3)ccc12 (centres undefined)	Autofluor counter 22029
Cc1ccc(C(=O)NCCCNC(=O)c2ccco2)cn1	DUSP3 inh 56.5
O=C1CCN(c2ncccc2[N+](=O)[O-])CC1	none
COc1ccc2c(c1)c(=O)oc1cc3occ(C(C)(C)C)c3cc12	BoNT A protease inconclusive, BoNT-F LC inh inconclusive, Autofluor counter inconclusive, Anthrax LF inh2 inconclusive
Cn1c(O)c(C2=c3ccccc3=NC2=O)sc1=Nc1ccc(Cl)cc1	Autofluor counter 19149
CS(=O)(=O)Nc1ccccc1C(=O)N1CCOCC1	none
CCCn1c(=S)[nH]c2cc(C(=O)N3CCN(C(=O)OCC)CC3)ccc2c1=O	none
COc1cc(CNCC(C)C)c(Br)cc1OCC(=O)NCc1ccccc1	Autofluor counter 16297
CC(C)(C)c1ccc(S(=O)(=O)NCc2ccc(C(=O)NCC3CCCO3)cc2)cc1 (centres undefined)	none
CCN1/C(=C2\C(=O)N(C)C(=S)N2C)C=Cc2cc(OC)ccc21	none
Cc1ccc(-n2c(SCC(N)=O)nnc2-c2ccc(S(=O)(=O)N3CCCCC3)cc2)c(C)c1	Autofluor counter 16453
Cc1nn(CCCC(=O)Nc2cnn(Cc3ccc(F)cc3)c2)c(C)c1[N+](=O)[O-]	none
CNC(=O)[C@@H]1C[C@H]1[C@@H](NC(=O)OCc1ccccc1)c1ccccc1	none
Nc1ccc2c(C(F)(F)F)cc(C(F)(F)F)nc2n1	none
Cc1ccc(S(=O)(=O)NCCC(=O)NC2CCCC2)cc1	BoNT A protease inconclusive, Autofluor counter 20213
COc1cc(C(C)=O)ccc1Oc1ncnc2c1cnn2-c1ccccc1	MazF activator 60
Cc1ccc2nc(SCC(=O)Nc3cccnc3Cl)[nH]c2c1	none (no result: DUSP3 inh)
CCOc1cc(CNn2nnnc2N)ccc1OCC(=O)NC(C)(C)C	Autofluor counter 16985
CN(C)S(=O)(=O)N1CCN(c2cccc(Cl)c2)CC1	BoNT A protease inconclusive, Autofluor counter 21047
Cc1ccc2sc(-c3ccc(NC(=O)CCN4C(=O)c5ccccc5C4=O)cc3)nc2c1	DUSP3 inh 54 (no result: MazF activator, BoNT A protease, BoNT-F LC inh, Autofluor counter, Anthrax LF inh2)
COCCN(C(=O)CSc1nnc(C)n1Cc1ccccc1)c1c(N)n(Cc2ccccc2)c(=O)[nH]c1=O	none
COc1ccc2nc(NC(=O)c3cc(C)oc3C)sc2c1	Autofluor counter inconclusive
CCN1CNC(=S)N(c2cccc(C)c2C)C1	BoNT A protease inconclusive, Autofluor counter 20115
COc1ccc(Cl)cc1NC(=O)CN1CCc2ccccc2C1	BoNT-F LC inh inconclusive
CC1=C(C(=O)Nc2ccccc2)C(c2ccncc2)n2nnnc2N1 (centres undefined)	Autofluor counter inconclusive, Anthrax LF inh2 inconclusive (no result: DUSP3 inh)
Cc1nc2sc(C(c3ccccc3)N3CCN(C)CC3)c(O)n2n1 (centres undefined)	none
O=[N+]([O-])c1ccc(Cl)c(/C=N/n2c(-c3ccncc3)n[nH]c2=S)c1	BoNT-F LC inh inconclusive, Anthrax LF inh2 37.4
COC1=C(Nc2ccccc2OC)C(=O)c2ccccc2C1=O	none (no result: BoNT A protease, BoNT-F LC inh, Autofluor counter, Anthrax LF inh2)
COc1ccc2c(c1)c(=O)oc1cc(OCC(=O)N3CCC(C)CC3)ccc12	Autofluor counter 20779
Cc1ccc(C(=O)O/N=C/c2c(C(F)(F)F)nn(C)c2Sc2ccc(Cl)cc2)cc1	none
O=C(CN(Cc1ccco1)C(=O)Cn1nnc(-c2cccs2)n1)NCc1ccccc1	none
O=C(/C=C/c1ccco1)NC(=S)Nc1ccccc1N1CCOCC1	Autofluor counter 23214
Cc1ccc(C(=O)NNC(=O)Cc2ccccc2)cc1	BoNT A protease inconclusive, Autofluor counter inconclusive
O=C(NC1CCCCC1)C1CCN(c2nccs2)CC1	none
Cc1ccc(C)c(Cn2nnc3c(=O)[nH]c(C4CCCN(C(=O)CC(C)C)C4)nc32)c1 (centres undefined)	Autofluor counter 21556
CCCCNC(=S)NNC(=O)c1ccco1	Autofluor counter 16637
CNc1nc(C)c(C#N)c(-c2ccccc2)c1C(C)=O	none
O=C(Nc1ccc2c(c1)OCCO2)c1c(F)cccc1F	BoNT A protease inconclusive, Autofluor counter 20165
CCc1[nH]nc(C(=O)N2CCCC(C(=O)c3cccc(C(F)(F)F)c3)C2)c1C (centres undefined)	DUSP3 inh 52.5
CN1CCN(Cc2nc3ccccc3n2C)CC1	BoNT A protease inconclusive, Autofluor counter 19606
O=C(COc1ccc(Br)cc1CO)Nc1ccc(S(=O)(=O)N2CCCC2)cc1	Autofluor counter inconclusive (no result: DUSP3 inh)
O=C(NCCCN1CCOCC1)C(C(=O)c1ccccc1)n1ccccc1=O (centres undefined)	Autofluor counter 22755
Cc1ccc2nc(SCC(=O)NCc3cccs3)c(C#N)cc2c1	none
O=C(CCCc1ccccc1)NCc1cccnc1	Autofluor counter 24595
CCC(=O)Nc1ccc(C(=O)CSc2nnc(-c3ccc(O)cc3)n2CC2CCCO2)cc1OC (centres undefined)	Autofluor counter 20195
O=C(NCc1ccc2c(c1)OCO2)c1ccc(Cl)c(S(=O)(=O)N2CCOCC2)c1	Autofluor counter 23645
CCOc1ccc(/C=N/NC(=O)c2[nH]ncc2Br)c(O)c1	none
FC(F)(F)c1cc(C(F)(F)F)c2ccc(N3CCOCC3)nc2n1	none
Cc1cc(C)c(NC(=O)NC(=O)c2ccc(F)cc2)c(C)n1	none
CCOC(=O)C1=NNC(C(=O)c2ccccc2)C1c1ccc(C)cc1 (centres undefined)	BoNT A protease inconclusive, BoNT-F LC inh inconclusive
CCCS(=O)(=O)Nc1cc(C(F)(F)F)ccc1OCCOC	Autofluor counter 24565
CCc1ccc(NC(=O)CSc2nnc(-c3cccs3)n2CC)cc1	none
Cc1ccc(CSCCNC(=O)/C=C/c2ccc(Cl)cc2)cc1	Autofluor counter 21860
CCOC(=O)c1c(C)n(C)c2ccc(OCC(O)Cn3c(C)nc4ccccc43)cc12 (centres undefined)	BoNT A protease inconclusive, Autofluor counter 23462
COCCn1c(SCC(=O)Nc2cc(C)on2)nc2ccccc2c1=O	BoNT-F LC inh inconclusive, Autofluor counter inconclusive (no result: DUSP3 inh)
